According to the supplement of paper PMC6522484:
± gives the standard deviation of the averaged measurements.

How the values were obtained:
DLD1 [1] = test: cell viability (CellTiter-Glo) relative to plate median (fraction of plate median); higher = more viable cells; details: 5 µM; treatment time 24 h; reporter: 7TFP
Summary of the method: (§1)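 Stable lentiviral TCF/Wnt firefly luciferase reporters (7TFP or TCF4/Wnt) were present in the colorectal cancer cell lines used. These cells received library compounds at a final 5 µM for 24 h, and parallel plates were read for firefly luciferase or CellTiterGlo luminescence. Each well was normalised to the plate median, and the value reported is the mean of two independent replicates.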

HCT116 = test: as above; details: 5 µM; treatment time 24 h; reporter: TCF4/Wnt
Summary of the method: as §1

SW480 [2] = test: as above; details: 5 µM; treatment time 24 h; reporter: 7TFP
Summary of the method: as §1

DLD1 [3] = test: TCF/Wnt firefly luciferase reporter signal relative to plate median (fraction of plate median); higher = higher Wnt reporter signal; details: 5 µM; treatment time 24 h; reporter: 7TFP
Summary of the method: as §1

SW480 [4] = test: as above; details: 5 µM; treatment time 24 h; reporter: 7TFP
Summary of the method: as §1

| SMILES | cell viability (DLD1 [1]) | cell viability (HCT116) | cell viability (SW480 [2]) | TCF/Wnt firefly luciferase reporter signal (DLD1 [3]) | TCF/Wnt firefly luciferase reporter signal (SW480 [4]) |
| --- | --- | --- | --- | --- | --- |
| CNCc1ccccc1 | 1.03 ± 0.014 | 1.125 ± 0.0071 | 1.03 ± 0.021 | 1.03 ± 0.067 | 1.045 ± 0.0071 |
| CC(=O)[C@@]1(O)CC[C@H]2[C@@H]3CCC4=CC(=O)CC[C@]4(C)[C@H]3CC[C@@]21C | 0.947 ± 0.12 | 0.926 ± 0.063 | 0.922 ± 0.12 | 1.035 ± 0.0071 | 1.02 |
| CCC(=O)O[C@H]1[C@H](O[C@@H]2[C@@H](C)[C@H](O[C@H]3C[C@@](C)(OC)[C@@H](O)[C@H](C)O3)[C@@H](C)C(=O)O[C@H](CC)[C@@](C)(O)[C@H](O)[C@@H](C)C(=O)[C@H](C)C[C@@]2(C)O)O[C@H](C)C[C@@H]1N(C)C | 0.989 ± 0.058 | 0.93 ± 0.011 | 1.01 ± 0.016 | 0.9955 ± 0.0064 | 1.11 ± 0.014 |
| Nc1ncnc2c1ncn2[C@H]1C[C@H](O)[C@@H](CO)O1 | 1.07 ± 0.064 | 1.06 ± 0.021 | 1.01 ± 0.044 | 1.05 ± 0.014 | 1.09 ± 0.064 |
| CCCCNc1ccc(C(=O)OCCN(C)C)cc1 | 1.04 ± 0.042 | 1.12 ± 0.085 | 1.02 ± 0.035 | 1.1 ± 0.035 | 0.973 ± 0.0085 |
| CN(C)CCCN1c2ccccc2Sc2ccccc21 | 0.908 ± 0.056 | 0.908 ± 0.032 | 0.96 ± 0.071 | 0.92 ± 0.021 | 0.895 ± 0.069 |
| COc1cc(NS(C)(=O)=O)ccc1Nc1c2ccccc2nc2ccccc12 | 1.11 ± 0.14 | 0.83 ± 0.09 | 1.03 ± 0.035 | 0.973 ± 0.053 | 0.841 ± 0.11 |
| CCCCCCCCCCCC1=C(O)C(=O)C=C(O)C1=O | 1.01 ± 0.06 | 1.12 ± 0.071 | 0.9665 ± 0.00071 | 1.1 ± 0.028 | 1.075 ± 0.0071 |
| COc1cc(C)c(C(=O)Oc2cc(C)c(C(=O)O)c(O)c2C)c(O)c1C=O | 1.06 ± 0.014 | 0.9725 ± 0.0021 | 1.03 ± 0.014 | 1.06 ± 0.078 | 1.12 ± 0.085 |
| COC(=O)[C@@H]1OC(=O)C2OC23[C@@]1(C)CCC1[C@]2(C)C(C[C@@H](O)[C@]13C)C(C)(C)[C@H](OC(C)=O)C[C@@H]2OC(C)=O (stereo not given in full) | 1.01 ± 0.091 | 1.01 ± 0.014 | 1.01 ± 0.035 | 1.1 ± 0.042 | 1 ± 0.11 |
| C=C(C)[C@@H]1CC[C@]2(CO)CC[C@]3(C)[C@H](CC[C@@H]4[C@@]5(C)CC[C@H](O)C(C)(C)[C@@H]5CC[C@]43C)[C@@H]12 | 0.995 ± 0.064 | 0.973 ± 0.053 | 0.978 ± 0.027 | 1.135 ± 0.0071 | 1.045 ± 0.0071 |
| C[C@H]1CC[C@@H](C(C)(C)O)CC2=C1CC[C@@H]2C | 0.964 ± 0.079 | 1.025 ± 0.0071 | 0.9715 ± 0.0078 | 0.907 ± 0.11 | 0.86 ± 0.016 |
| CCCc1ncc(C[n+]2ccccc2C)c(N)n1 | 0.995 ± 0.05 | 0.935 ± 0.059 | 0.972 ± 0.0028 | 0.956 ± 0.057 | 0.987 ± 0.011 |
| O=CNc1ccccc1C(=O)O [N-Formylanthranilic acid] | 0.936 ± 0.018 | 1.02 ± 0.021 | 0.92 ± 0.088 | 0.954 ± 0.12 | 0.689 ± 0.13 |
| Nc1c(Br)cc(Br)cc1CN[C@H]1CC[C@H](O)CC1 | 0.914 ± 0.066 | 1.09 ± 0.11 | 0.946 ± 0.029 | 0.944 ± 0.19 | 0.887 ± 0.016 |
| O=C(OCc1ccccc1)c1ccccc1 | 1.03 ± 0.035 | 0.996 ± 0.062 | 0.928 ± 0.029 | 0.954 ± 0.14 | 0.999 ± 0.1 |
| C[C@@H]1CC[C@@]2(OC1)O[C@H]1C[C@H]3[C@@H]4CC[C@@H]5C[C@@H](O)CC[C@]5(C)[C@H]4CC[C@]3(C)[C@H]1[C@@H]2C | 0.993 ± 0.038 | 1.09 ± 0.05 | 1.01 ± 0.05 | 0.956 ± 0.09 | 1.04 ± 0.071 |

| SMILES | cell viability (DLD1 [1]) | cell viability (HCT116) | cell viability (SW480 [2]) | TCF/Wnt firefly luciferase reporter signal (DLD1 [3]) | TCF/Wnt firefly luciferase reporter signal (SW480 [4]) |
| --- | --- | --- | --- | --- | --- |
| Cc1cc(NS(=O)(=O)c2ccc(N)cc2)no1 | 1.035 ± 0.0071 | 1.15 ± 0.035 | 1.01 | 1.09 ± 0.11 | 0.988 ± 0.032 |
| CO[C@@]1(NC(=O)Cc2cccs2)C(=O)N2C(C(=O)O)=C(COC(N)=O)CS[C@@H]21 | 1.06 ± 0.078 | 1.08 ± 0.2 | 0.968 ± 0.023 | 1.07 ± 0.11 | 0.887 ± 0.021 |
| CC1(C)S[C@@H]2[C@H](NC(=O)C(C(=O)O)c3ccccc3)C(=O)N2[C@H]1C(=O)O (stereo not given in full) | 0.912 ± 0.073 | 0.9345 ± 0.0064 | 0.9405 ± 0.005 | 0.999 ± 0.13 | 1.05 ± 0.021 |
| CC1(C)S[C@@H]2[C@H](NC(=O)[C@H](C(=O)O)c3ccsc3)C(=O)N2[C@H]1C(=O)O | 1.09 ± 0.092 | 1.045 ± 0.0071 | 1.03 ± 0.052 | 0.871 ± 0.069 | 1.075 ± 0.0071 |
| O=c1c(-c2ccc(O)cc2)coc2cc(O)cc(O)c12 [Genistein (Biofocus)] | 1.05 ± 0.078 | 1.04 ± 0.09 | 1.08 ± 0.099 | 1.21 ± 0.15 | 1.06 ± 0.021 |
| NC[C@H]1CC[C@H](C(=O)O)CC1 | 0.995 ± 0.022 | 1.025 ± 0.0071 | 1.02 ± 0.014 | 0.927 ± 0.1 | 0.981 ± 0.028 |
| O=C1c2ccccc2C(=O)c2c1ccc(O)c2O | 1.01 ± 0.074 | 1.05 ± 0.13 | 0.983 ± 0.053 | 1.09 ± 0.11 | 1.1 ± 0.13 |
| CC(C)(Oc1ccc(C2CC2(Cl)Cl)cc1)C(=O)O (stereo not given) | 1.06 ± 0.05 | 0.968 ± 0.074 | 1.06 ± 0.014 | 0.943 ± 0.18 | 0.963 ± 0.17 |
| COc1cc(N)c(Cl)cc1C(=O)NC1CCN(Cc2ccccc2)CC1 | 0.971 ± 0.026 | 0.883 ± 0.041 | 0.975 ± 0.0071 | 0.8815 ± 0.0021 | 0.998 ± 0.017 |
| CC1=C(C(=O)O)N2C(=O)[C@@H](NC(=O)[C@H](N)c3ccccc3)[C@H]2SC1 | 1 ± 0.065 | 1.02 ± 0.082 | 0.983 ± 0.025 | 0.991 ± 0.056 | 1.015 ± 0.0071 |
| CC(C)[C@@H](C)/C=C/[C@@H](C)[C@H]1CC[C@H]2C3=CCC4CC(=O)CC[C@]4(C)[C@H]3CC[C@]12C (stereo not given in full) | 0.975 ± 0.078 | 1.07 ± 0.05 | 1.08 | 1.06 ± 0.071 | 1.06 ± 0.021 |
| CCC(C)C(NC)C(=O)O (stereo not given) | 0.959 ± 0.073 | 0.923 ± 0.058 | 0.946 ± 0.05 | 1.01 ± 0.22 | 0.947 ± 0.09 |
| CC(=O)c1oc(C)c2c1C(=O)c1cccc(O)c1C2=O [Bhimamycin B] | 0.955 ± 0.019 | 1.01 ± 0.015 | 0.9505 ± 0.00071 | 1.02 ± 0.035 | 1.1 ± 0.028 |
| C=C(C)[C@@H]1C[C@H](O)[C@]2(C(=O)O)CC[C@]3(C)[C@H](C[C@H]4OC(=O)C[C@@H](O)[C@]5(C)[C@@H]4[C@@]3(C)CC[C@H]5C(=C)C)[C@@H]12 [22alpha-hydroxychiisanogenin (11)] | 0.883 ± 0.21 | 0.884 ± 0.14 | 0.984 ± 0.094 | 0.859 ± 0.2 | 0.922 ± 0.017 |
| CCN(CC)CCNC(=O)c1cc(S(C)(=O)=O)ccc1OC | 0.99 ± 0.13 | 1.025 ± 0.0071 | 1 ± 0.023 | 0.971 ± 0.084 | 0.925 ± 0.039 |
| CC1(C)C(=O)C=C[C@@]2(C)C1CC(=O)[C@@]1(C)C3=CC(=O)O[C@@H](c4ccoc4)[C@]3(C)CCC12 (stereo not given in full) | 0.921 ± 0.04 | 0.988 ± 0.045 | 0.977 ± 0.027 | 0.913 ± 0.03 | 0.956 ± 0.076 |
| CCCCCCCCCCCCCCCCCCOCC(O)CO (stereo not given) | 0.991 ± 0.084 | 0.989 ± 0.073 | 1.02 ± 0.021 | 1.035 ± 0.0071 | 1.01 ± 0.09 |
